The record followed here is publication PMC7862700, “An all-to-all approach to the identification of sequence-specific readers for epigenetic DNA modifications on cytosine”.

The first assay addresses T1, ERG (Homo sapiens, UniProt P11308 1-479).
T1 sequence: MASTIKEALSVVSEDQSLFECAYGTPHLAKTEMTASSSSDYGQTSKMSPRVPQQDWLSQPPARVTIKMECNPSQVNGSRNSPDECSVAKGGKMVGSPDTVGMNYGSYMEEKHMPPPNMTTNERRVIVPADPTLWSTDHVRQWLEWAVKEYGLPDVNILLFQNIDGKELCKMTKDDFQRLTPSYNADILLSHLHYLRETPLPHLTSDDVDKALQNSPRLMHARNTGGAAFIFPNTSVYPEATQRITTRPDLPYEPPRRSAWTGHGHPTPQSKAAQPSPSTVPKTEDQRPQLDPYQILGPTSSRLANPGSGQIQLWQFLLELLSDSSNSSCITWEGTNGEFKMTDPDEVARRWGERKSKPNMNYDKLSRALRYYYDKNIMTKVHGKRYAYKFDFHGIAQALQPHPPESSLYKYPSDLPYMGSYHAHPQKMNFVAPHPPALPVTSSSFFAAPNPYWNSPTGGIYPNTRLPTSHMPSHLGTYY
The assay can be described thus: DAPPL (digital affinity profiling via proximity ligation, sequencing); 10 mM Tris-HCl pH 7.5, 50 mM NaCl, 1 mM DTT, 4% glycerol, room temperature, 30 min; GST-TFs on glutathione beads, 16-mer random dsDNA library, 0.1% formaldehyde crosslink after washing; high values mean tight binding. Particulars: protein: recombinant; tags: N-terminal GST; dsDNA, one strand shown. The essentials:
(§1)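 Pools were built from human transcription factors expressed in yeast as GST fusions, captured on glutathione beads and DNA-barcoded, along with a tag-only sample. Incubation with 200 nmole of a 16-mer random double-stranded DNA library lasted 30 min at room temperature in Tris/NaCl/DTT/glycerol buffer, and was followed by washing, 0.1% formaldehyde crosslinking, proximity ligation, PCR amplification and Illumina NextSeq500 sequencing. Binding signal is the quotient of each hexamer's read frequency for a factor and its frequency for the tag-only sample.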
As to CGACTT, the binding signal was 1.84 fold enrichment (6-mer frequency, TF over GST control).

For TTTTAG, the binding signal is 1.19 fold enrichment (6-mer frequency, TF over GST control).

Turning to CAATGC, the binding signal was 1.12 fold enrichment (6-mer frequency, TF over GST control).

Turning to ACCCCC, the binding signal is 1.16 fold enrichment (6-mer frequency, TF over GST control).

Take CACCAC: the binding signal is 1.18 fold enrichment (6-mer frequency, TF over GST control).

Turning to AAATAG, the binding signal was 1.22 fold enrichment (6-mer frequency, TF over GST control).

Regarding ACTCCC, the binding signal was 1.45 fold enrichment (6-mer frequency, TF over GST control).

Consider TACTAA, for which the binding signal is 1.29 fold enrichment (6-mer frequency, TF over GST control).

In the case of AACGAC, the binding signal is 1.14 fold enrichment (6-mer frequency, TF over GST control).

Regarding AAGCGC, the binding signal is 1.13 fold enrichment (6-mer frequency, TF over GST control).

CGCTAC: the binding signal was 1.24 fold enrichment (6-mer frequency, TF over GST control).

In the case of CACTGC, the binding signal is 1.41 fold enrichment (6-mer frequency, TF over GST control).

On to GTCCAC, for which the binding signal was 1.03 fold enrichment (6-mer frequency, TF over GST control).

ATGGAA: the binding signal is 1.26 fold enrichment (6-mer frequency, TF over GST control).

Turning to GATACG, the binding signal was 1.11 fold enrichment (6-mer frequency, TF over GST control).

For CATGGT, the binding signal was 1.38 fold enrichment (6-mer frequency, TF over GST control).

TATGGT: the binding signal is 1.22 fold enrichment (6-mer frequency, TF over GST control).

As for TCCCCA, the binding signal is 1.42 fold enrichment (6-mer frequency, TF over GST control).

For GTTCAT, the binding signal was 1.1 fold enrichment (6-mer frequency, TF over GST control).

In the case of ACACAT, the binding signal was 1.31 fold enrichment (6-mer frequency, TF over GST control).

Take CACTTG: the binding signal is 1.37 fold enrichment (6-mer frequency, TF over GST control).

As to AACACG, the binding signal was 1.22 fold enrichment (6-mer frequency, TF over GST control).

For ACATCA, the binding signal is 1.14 fold enrichment (6-mer frequency, TF over GST control).

On to CAACCC, for which the binding signal was 1.21 fold enrichment (6-mer frequency, TF over GST control).

With TTTCAA, the binding signal was 1.25 fold enrichment (6-mer frequency, TF over GST control).

Consider CTGGTC, for which the binding signal is 1.2 fold enrichment (6-mer frequency, TF over GST control).

For the sequence TTACCG, the binding signal was 1.2 fold enrichment (6-mer frequency, TF over GST control).

CTCGCC: the binding signal is 1.21 fold enrichment (6-mer frequency, TF over GST control).

For TCCCGT, the binding signal was 1.37 fold enrichment (6-mer frequency, TF over GST control).

With CTCGAA, the binding signal is 1.13 fold enrichment (6-mer frequency, TF over GST control).

Regarding CATGCT, the binding signal was 1.23 fold enrichment (6-mer frequency, TF over GST control).

For GTCACT, the binding signal is 1.13 fold enrichment (6-mer frequency, TF over GST control).

For the sequence ATCTTT, the binding signal was 1.21 fold enrichment (6-mer frequency, TF over GST control).

TTATTC: the binding signal was 1.34 fold enrichment (6-mer frequency, TF over GST control).

As to TCATCA, the binding signal was 1.13 fold enrichment (6-mer frequency, TF over GST control).

GCACTG: the binding signal is 1.07 fold enrichment (6-mer frequency, TF over GST control).

For the sequence ATGTAT, the binding signal was 1.35 fold enrichment (6-mer frequency, TF over GST control).

Regarding CCCTAA, the binding signal was 1.17 fold enrichment (6-mer frequency, TF over GST control).

Take CTCAGC: the binding signal is 1.24 fold enrichment (6-mer frequency, TF over GST control).

Another assay deals with ELF1 (Homo sapiens, UniProt P32519 1-619). Described as above. Particulars: protein: recombinant; tags: N-terminal GST; dsDNA, one strand shown. The essentials: as §1
ELF1, sequence (P32519 whole entry): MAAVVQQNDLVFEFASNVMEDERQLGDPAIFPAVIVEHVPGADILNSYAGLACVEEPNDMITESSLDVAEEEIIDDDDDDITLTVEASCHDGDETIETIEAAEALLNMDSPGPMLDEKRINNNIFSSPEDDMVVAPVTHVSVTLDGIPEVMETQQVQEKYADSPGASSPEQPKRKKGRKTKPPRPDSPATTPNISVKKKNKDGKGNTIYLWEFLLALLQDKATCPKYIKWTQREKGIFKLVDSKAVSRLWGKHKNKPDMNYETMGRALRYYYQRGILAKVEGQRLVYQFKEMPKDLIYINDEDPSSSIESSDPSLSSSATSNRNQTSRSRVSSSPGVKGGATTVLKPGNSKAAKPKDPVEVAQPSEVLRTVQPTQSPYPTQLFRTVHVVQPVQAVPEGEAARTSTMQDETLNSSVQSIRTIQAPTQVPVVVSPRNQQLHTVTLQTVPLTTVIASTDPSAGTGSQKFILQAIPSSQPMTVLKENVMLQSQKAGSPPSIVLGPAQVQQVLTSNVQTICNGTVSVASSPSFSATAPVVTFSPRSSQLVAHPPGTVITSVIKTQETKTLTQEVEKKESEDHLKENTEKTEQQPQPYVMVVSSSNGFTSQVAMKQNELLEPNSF
As to CGACTT, the binding signal is 1.69 fold enrichment (6-mer frequency, TF over GST control).

Turning to TTTTAG, the binding signal was 1.21 fold enrichment (6-mer frequency, TF over GST control).

As for CAATGC, the binding signal is 1.21 fold enrichment (6-mer frequency, TF over GST control).

Consider ACCCCC, for which the binding signal is 1.09 fold enrichment (6-mer frequency, TF over GST control).

As for CACCAC, the binding signal was 1.18 fold enrichment (6-mer frequency, TF over GST control).

With AAATAG, the binding signal is 1.08 fold enrichment (6-mer frequency, TF over GST control).

For the sequence ACTCCC, the binding signal is 1.46 fold enrichment (6-mer frequency, TF over GST control).

As for TACTAA, the binding signal is 1.28 fold enrichment (6-mer frequency, TF over GST control).

For the sequence AACGAC, the binding signal was 1.09 fold enrichment (6-mer frequency, TF over GST control).

Consider AAGCGC, for which the binding signal is 1.15 fold enrichment (6-mer frequency, TF over GST control).

In the case of CGCTAC, the binding signal was 1.2 fold enrichment (6-mer frequency, TF over GST control).

On to CACTGC, for which the binding signal is 1.44 fold enrichment (6-mer frequency, TF over GST control).

For the sequence GTCCAC, the binding signal is 1.02 fold enrichment (6-mer frequency, TF over GST control).

For ATGGAA, the binding signal was 1.16 fold enrichment (6-mer frequency, TF over GST control).

On to GATACG, for which the binding signal is 1.15 fold enrichment (6-mer frequency, TF over GST control).

As for CATGGT, the binding signal was 1.21 fold enrichment (6-mer frequency, TF over GST control).

With TATGGT, the binding signal was 1.37 fold enrichment (6-mer frequency, TF over GST control).

Regarding TCCCCA, the binding signal was 1.39 fold enrichment (6-mer frequency, TF over GST control).

Regarding GTTCAT, the binding signal is 1.13 fold enrichment (6-mer frequency, TF over GST control).

In the case of ACACAT, the binding signal was 1.25 fold enrichment (6-mer frequency, TF over GST control).

For the sequence CACTTG, the binding signal is 1.33 fold enrichment (6-mer frequency, TF over GST control).

Regarding AACACG, the binding signal is 1.18 fold enrichment (6-mer frequency, TF over GST control).

ACATCA: the binding signal is 1.16 fold enrichment (6-mer frequency, TF over GST control).

CAACCC: the binding signal is 1.24 fold enrichment (6-mer frequency, TF over GST control).

For the sequence TTTCAA, the binding signal was 1.3 fold enrichment (6-mer frequency, TF over GST control).

Take CTGGTC: the binding signal was 1.15 fold enrichment (6-mer frequency, TF over GST control).

For the sequence TTACCG, the binding signal is 1.11 fold enrichment (6-mer frequency, TF over GST control).

Turning to CTCGCC, the binding signal was 1.25 fold enrichment (6-mer frequency, TF over GST control).

For TCCCGT, the binding signal was 1.26 fold enrichment (6-mer frequency, TF over GST control).

Consider CTCGAA, for which the binding signal is 1.18 fold enrichment (6-mer frequency, TF over GST control).

For CATGCT, the binding signal was 1.23 fold enrichment (6-mer frequency, TF over GST control).

Consider GTCACT, for which the binding signal is 1.1 fold enrichment (6-mer frequency, TF over GST control).

Consider ATCTTT, for which the binding signal was 1.19 fold enrichment (6-mer frequency, TF over GST control).

As to TTATTC, the binding signal is 1.3 fold enrichment (6-mer frequency, TF over GST control).

For TCATCA, the binding signal was 1.14 fold enrichment (6-mer frequency, TF over GST control).

For the sequence GCACTG, the binding signal is 1.1 fold enrichment (6-mer frequency, TF over GST control).

As for ATGTAT, the binding signal is 1.3 fold enrichment (6-mer frequency, TF over GST control).

As to CCCTAA, the binding signal was 1.25 fold enrichment (6-mer frequency, TF over GST control).

Consider CTCAGC, for which the binding signal is 1.3 fold enrichment (6-mer frequency, TF over GST control).

The next assay addresses T2, EHF (Homo sapiens, UniProt Q9NZC4 1-300).
T2 sequence: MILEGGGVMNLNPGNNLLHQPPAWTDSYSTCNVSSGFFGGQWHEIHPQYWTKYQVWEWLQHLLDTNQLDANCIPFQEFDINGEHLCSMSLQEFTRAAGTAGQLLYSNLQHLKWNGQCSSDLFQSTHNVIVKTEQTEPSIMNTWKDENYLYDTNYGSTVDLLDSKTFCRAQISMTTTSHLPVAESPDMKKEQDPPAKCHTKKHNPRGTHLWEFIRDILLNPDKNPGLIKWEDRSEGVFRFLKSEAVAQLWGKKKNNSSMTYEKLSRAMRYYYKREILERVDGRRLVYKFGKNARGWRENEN
Described as above. Particulars: protein: recombinant; tags: N-terminal GST; dsDNA, one strand shown. The essentials:
as §1
Turning to CGACTT, the binding signal was 1.8 fold enrichment (6-mer frequency, TF over GST control).

On to TTTTAG, for which the binding signal was 1.12 fold enrichment (6-mer frequency, TF over GST control).

With CAATGC, the binding signal is 1.17 fold enrichment (6-mer frequency, TF over GST control).

Regarding ACCCCC, the binding signal was 1.12 fold enrichment (6-mer frequency, TF over GST control).

Regarding CACCAC, the binding signal is 1.11 fold enrichment (6-mer frequency, TF over GST control).

Regarding AAATAG, the binding signal was 1.19 fold enrichment (6-mer frequency, TF over GST control).

As to ACTCCC, the binding signal was 1.38 fold enrichment (6-mer frequency, TF over GST control).

Consider TACTAA, for which the binding signal was 1.3 fold enrichment (6-mer frequency, TF over GST control).

For AACGAC, the binding signal was 1.1 fold enrichment (6-mer frequency, TF over GST control).

With AAGCGC, the binding signal is 1.19 fold enrichment (6-mer frequency, TF over GST control).

As for CGCTAC, the binding signal is 1.13 fold enrichment (6-mer frequency, TF over GST control).

As for CACTGC, the binding signal is 1.58 fold enrichment (6-mer frequency, TF over GST control).

Consider GTCCAC, for which the binding signal is 1.12 fold enrichment (6-mer frequency, TF over GST control).

Consider ATGGAA, for which the binding signal was 1.2 fold enrichment (6-mer frequency, TF over GST control).

GATACG: the binding signal was 1.24 fold enrichment (6-mer frequency, TF over GST control).

For CATGGT, the binding signal is 1.22 fold enrichment (6-mer frequency, TF over GST control).

As to TATGGT, the binding signal is 1.39 fold enrichment (6-mer frequency, TF over GST control).

Take TCCCCA: the binding signal is 1.45 fold enrichment (6-mer frequency, TF over GST control).

Regarding GTTCAT, the binding signal is 1.17 fold enrichment (6-mer frequency, TF over GST control).

On to ACACAT, for which the binding signal was 1.35 fold enrichment (6-mer frequency, TF over GST control).

For CACTTG, the binding signal was 1.36 fold enrichment (6-mer frequency, TF over GST control).

Consider AACACG, for which the binding signal is 1.14 fold enrichment (6-mer frequency, TF over GST control).

With ACATCA, the binding signal was 1.23 fold enrichment (6-mer frequency, TF over GST control).

Regarding CAACCC, the binding signal is 1.16 fold enrichment (6-mer frequency, TF over GST control).

For TTTCAA, the binding signal is 1.3 fold enrichment (6-mer frequency, TF over GST control).

Regarding CTGGTC, the binding signal was 1.2 fold enrichment (6-mer frequency, TF over GST control).

On to TTACCG, for which the binding signal was 1.24 fold enrichment (6-mer frequency, TF over GST control).

For CTCGCC, the binding signal was 1.19 fold enrichment (6-mer frequency, TF over GST control).

With TCCCGT, the binding signal was 1.35 fold enrichment (6-mer frequency, TF over GST control).

CTCGAA: the binding signal was 1.21 fold enrichment (6-mer frequency, TF over GST control).

In the case of CATGCT, the binding signal was 1.24 fold enrichment (6-mer frequency, TF over GST control).

Turning to GTCACT, the binding signal is 1.15 fold enrichment (6-mer frequency, TF over GST control).

Take ATCTTT: the binding signal is 1.27 fold enrichment (6-mer frequency, TF over GST control).

Regarding TTATTC, the binding signal is 1.29 fold enrichment (6-mer frequency, TF over GST control).

TCATCA: the binding signal is 1.09 fold enrichment (6-mer frequency, TF over GST control).

With GCACTG, the binding signal was 1.12 fold enrichment (6-mer frequency, TF over GST control).

Consider ATGTAT, for which the binding signal was 1.28 fold enrichment (6-mer frequency, TF over GST control).

On to CCCTAA, for which the binding signal is 1.24 fold enrichment (6-mer frequency, TF over GST control).

Turning to CTCAGC, the binding signal was 1.28 fold enrichment (6-mer frequency, TF over GST control).
